The panel holds about 83,000 compounds, 20% with a hit somewhere; the sample as a whole holds those more often.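 Growth was measured after 48 h exposure to one concentration of compound in 96-well plates. Values under 10 count as active.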 Calls of active or inactive are those of the source.
The molecules below were run on OVCAR-4 ovarian (assay: NCI-60 one-dose screen, 48 h (100 = growth as untreated, 0 = no growth, -100 = all killed)). Settings: 10 µM unless noted.

Row | SMILES | growth
1 | COc1ccc(C2SCC(=O)N2NC(=O)c2ccc(NC(=O)c3ccccn3)cc2)cc1OC (stereo not drawn) | 100% (inactive)
2 | O=C(O)c1cn(C2CC2)c2cc(N3CCN(S(=O)(=O)c4ccc(Cl)c(Cl)c4)CC3)c(F)cc2c1=O | 20.8% (inactive)
3 | COc1ccc(/C=C/C(=O)c2ccc(B(O)O)cc2)cc1O | 114% (inactive)
4 | Cc1cc(C)c(NC(=O)c2sc3nc4c(cc3c2N)CN(Cc2ccccc2)CC4)c(C)c1 | 31.6% (inactive)
5 | COc1cccc(-c2nc3sccn3c2-c2ccnc(NCCCNS(=O)(=O)c3ccccc3)n2)c1 | 55.7% (inactive)
6 | COc1cc(NCCN=C(N)NC(N)=NC(C)C)c2ncccc2c1 | -40.1% (active)
7 | Cc1ccc(Nc2ncnc3c2sc2ncccc23)cc1 | 109% (inactive)
8 | COc1cccc(/C=C2\SC(N3CCN(c4ccccn4)CC3)=NC2=O)c1 | 110% (inactive)
9 | CCOC(=O)C1=C(CSC(=S)N(C2CCCCC2)C2CCCCC2)N(C)C(=O)NC1c1ccccc1 (stereo not drawn) | 45% (inactive)
10 | CC(C)C[C@H](NC(=O)[C@@H](Cc1ccccc1)n1ccc(Nc2ccccc2)cc1=O)B(O)O | 33.9% (inactive)
11 | COc1cccc(-c2nc3sccn3c2-c2ccnc(NCCCNS(=O)(=O)c3ccc(F)cc3)n2)c1 | 25.2% (inactive)
12 | O=S(=O)(NCCCNc1nccc(-c2c(-c3ccccc3)nc3sccn23)n1)c1ccc(F)cc1 | 36.2% (inactive)
13 | Nc1c(C(=O)Nc2ccccc2)sc2nc3c(cc12)CCCCC3 | 15.3% (inactive)
14 | CCNC(=O)CCCCC(=O)c1c(C)[nH]c(/C=C2\N=C(c3ccc[nH]3)C=C2OC)c1C | -59.4% (active)
15 | Cc1cc(Nc2nc(C(=O)Nc3ccccc3)nc3ccccc23)n[nH]1 | 44.6% (inactive)
16 | CCCCCCCCCCCCCCCCC(Br)C(=O)O (stereo not drawn) | 97.8% (inactive)
17 | COc1ccc(/C=C2\C(=O)N(C(=O)c3csc(NC(C)=O)n3)N=C2C)cc1 | 109% (inactive)

Row | SMILES | growth
18 | COc1ccc(-c2nc3sccn3c2-c2ccnc(NCCCNS(=O)(=O)c3ccc4ccccc4c3)n2)cc1 | 68.1% (inactive)
19 | CN=S(=O)(NC(=O)c1ccc(Cl)cc1Cl)c1ccc(Br)s1 (stereo not drawn) | 103% (inactive)
20 | Cc1ccc(S(=O)(=O)NCCCNc2nccc(-c3c(-c4ccccc4)nc4sccn34)n2)cc1 | 48.4% (inactive)
21 | COc1cc(OC)c(C(=O)/C=C/c2cccc(C#N)c2)c(OC)c1 | 18.1% (inactive)
22 | COc1ccc(C2CC(c3cccs3)=NN2c2ccc(S(=O)(=O)NC(=O)Nc3ccc(C)cc3)cc2)cc1 (stereo not drawn) | 106% (inactive)
23 | O=S(=O)(NCCNc1nccc(-c2c(-c3ccccc3)nc3sccn23)n1)c1ccc(O)cc1 | 56.5% (inactive)
24 | CNC(=O)Cc1nc(-c2cccc(NS(=O)(=O)c3c(F)cccc3F)c2F)c(-c2ccnc(Nc3ccccc3)n2)s1 | 124% (inactive)
25 | O=c1[nH]c2ccccc2cc1-c1nnc(Cc2ccccc2)o1 | 61.3% (inactive)
26 | Oc1ccc(Cl)cc1-c1cc(-c2ccc(Cl)cc2)n[nH]1 | 35% (inactive)
27 | CN1C(=O)[C@H]2c3c1cccc3[C@@]13NC(=O)O[C@H]1[C@H](CCC3(C)C)C2(C)C | 99% (inactive)
28 | Cc1cccc(-n2c(C)nc3ccc(NC(=O)NCCCl)cc3c2=O)c1 | 107% (inactive)
29 | COc1c(NC[C@H]2OC(O)[C@H](O)[C@@H](O)[C@@H]2O)c(=O)c1=O (stereo partly drawn) | 84.4% (inactive)
30 | COc1ccc(-c2nnc(COc3ccc(NS(=O)(=O)c4ccc(OC)cc4)cc3F)o2)cc1 | 57.3% (inactive)
31 | CCCOC(=O)C1(O)CCCC1 | 102% (inactive)
32 | Nc1c(C(=O)Nc2ccccc2)sc2nc3c(cc12)CN(Cc1ccccc1)CC3 | -14.7% (active)
33 | COc1cc(OC)cc(-c2n[nH]nc2-c2ccc3c(c2)OCO3)c1 | 52.5% (inactive)
34 | Cc1ccc(Oc2nc3ccccc3cc2-c2nnc(Cn3c(COc4ccccc4)nc4ccccc43)o2)cc1 | 53.9% (inactive)

These molecules were tested on SK-OV-3 ovarian in the same assay as above. Settings: 10 µM unless noted.

Row | SMILES | growth
35 | O=C(O)c1cn(C2CC2)c2cc(N3CCN(S(=O)(=O)c4ccc(Cl)c(Cl)c4)CC3)c(F)cc2c1=O | 26.8% (inactive)
36 | COc1ccc(/C=C/C(=O)c2ccc(B(O)O)cc2)cc1O | 82.7% (inactive)
37 | O=C(Nc1ccc(OCc2nnc(-c3ccc(Cl)cc3)o2)c(F)c1)Nc1ccc(Cl)c(Cl)c1 | 60.6% (inactive)
38 | COc1cc(/C=C2\C=C(c3ccc(F)cc3)N(Cc3ccccc3)C2=O)cc(OC)c1OC | 99.3% (inactive)
39 | Cc1cc(C)c(NC(=O)c2sc3nc4c(cc3c2N)CN(Cc2ccccc2)CC4)c(C)c1 | 23.9% (inactive)
40 | COc1cccc(-c2nc3sccn3c2-c2ccnc(NCCCNS(=O)(=O)c3ccccc3)n2)c1 | 73% (inactive)
41 | COc1cc(NCCN=C(N)NC(N)=NC(C)C)c2ncccc2c1 | 92.3% (inactive)
42 | Cc1ccc(Nc2ncnc3c2sc2ncccc23)cc1 | 101% (inactive)
43 | CCOC(=O)C1=C(CSC(=S)N(C2CCCCC2)C2CCCCC2)N(C)C(=O)NC1c1ccccc1 (stereo not drawn) | 71.4% (inactive)
44 | CC(C)C[C@H](NC(=O)[C@@H](Cc1ccccc1)n1ccc(Nc2ccccc2)cc1=O)B(O)O | 46.1% (inactive)
45 | COc1cccc(-c2nc3sccn3c2-c2ccnc(NCCCNS(=O)(=O)c3ccc(F)cc3)n2)c1 | 72.7% (inactive)
46 | O=S(=O)(NCCCNc1nccc(-c2c(-c3ccccc3)nc3sccn23)n1)c1ccc(F)cc1 | 59.1% (inactive)
47 | Nc1c(C(=O)Nc2ccccc2)sc2nc3c(cc12)CCCCC3 | 17.1% (inactive)
48 | CCNC(=O)CCCCC(=O)c1c(C)[nH]c(/C=C2\N=C(c3ccc[nH]3)C=C2OC)c1C | 57.7% (inactive)
49 | Cc1cc(Nc2nc(C(=O)Nc3ccccc3)nc3ccccc23)n[nH]1 | 39.3% (inactive)
50 | COc1ccc(/C=C2\C(=O)N(C(=O)c3csc(NC(C)=O)n3)N=C2C)cc1 | 100% (inactive)
51 | CC[C@]1(O)C[C@@H]2CN(Cc3c([nH]c4ccccc34)[C@@](C(=O)OC)(c3cc4c(cc3OC)N(C)[C@H]3[C@@](O)(C(=O)OC)[C@H](OC(C)=O)[C@]5(CC)[C@@H]6C[C@@H]6CN6CC[C@]43[C@@H]65)C2)C1 | 15.2% (inactive)

Row | SMILES | growth
52 | CN=S(=O)(NC(=O)c1ccc(Cl)cc1Cl)c1ccc(Br)s1 (stereo not drawn) | 111% (inactive)
53 | Cc1ccc(S(=O)(=O)NCCCNc2nccc(-c3c(-c4ccccc4)nc4sccn34)n2)cc1 | 57.9% (inactive)
54 | COc1cc(OC)c(C(=O)/C=C/c2cccc(C#N)c2)c(OC)c1 | 0.849% (active)
55 | COc1ccc(C2CC(c3cccs3)=NN2c2ccc(S(=O)(=O)NC(=O)Nc3ccc(C)cc3)cc2)cc1 (stereo not drawn) | 78.3% (inactive)
56 | O=S(=O)(NCCNc1nccc(-c2c(-c3ccccc3)nc3sccn23)n1)c1ccc(O)cc1 | 65.3% (inactive)
57 | CNC(=O)Cc1nc(-c2cccc(NS(=O)(=O)c3c(F)cccc3F)c2F)c(-c2ccnc(Nc3ccccc3)n2)s1 | 29.9% (inactive)
58 | O=c1[nH]c2ccccc2cc1-c1nnc(Cc2ccccc2)o1 | 92.8% (inactive)
59 | CCCCCCC[C@@H](O)CC(=O)N[C@H](CCCCN)C(=O)N[C@H](Cc1c[nH]c2ccccc12)C(=O)NC(CCCCN)C(=O)N[C@H](CC(C)C)C(=O)N[C@H](Cc1ccccc1)C(=O)N[C@H](CCCCN)C(=O)N[C@H](CCCCN)C(=O)N[C@H](CC(C)C)C(=O)N1CCCC1C(=O)N[C@H](CCCCN)C(=O)N[C@H](Cc1ccccc1)C(=O)N[C@H](CC(C)C)C(=O)N[C@H](Cc1c[nH]cn1)C(=O)N[C@H](CC(C)C)C(=O)N[C@H](C)C(=O)N[C@H](CCCCN)C(=O)N[C@H](CCCCN)C(=O)N[C@H](Cc1ccccc1)C(=O)O (stereo partly drawn) | -62.8% (active)
60 | CN1C(=O)[C@H]2c3c1cccc3[C@@]13NC(=O)O[C@H]1[C@H](CCC3(C)C)C2(C)C | 120% (inactive)
61 | Cc1cccc(-n2c(C)nc3ccc(NC(=O)NCCCl)cc3c2=O)c1 | 102% (inactive)
62 | COc1c(NC[C@H]2OC(O)[C@H](O)[C@@H](O)[C@@H]2O)c(=O)c1=O (stereo partly drawn) | 106% (inactive)
63 | COc1ccc(-c2nnc(COc3ccc(NS(=O)(=O)c4ccc(OC)cc4)cc3F)o2)cc1 | 83.9% (inactive)
64 | CCCOC(=O)C1(O)CCCC1 | 111% (inactive)
65 | Nc1c(C(=O)Nc2ccccc2)sc2nc3c(cc12)CN(Cc1ccccc1)CC3 | 39.2% (inactive)
66 | COc1cc(OC)cc(-c2n[nH]nc2-c2ccc3c(c2)OCO3)c1 | 16.3% (inactive)
67 | Cc1ccc(Oc2nc3ccccc3cc2-c2nnc(Cn3c(COc4ccccc4)nc4ccccc43)o2)cc1 | 77.3% (inactive)
68 | COc1cc(C(=O)/C=C/c2cc(C(=O)c3cc(OC)c(OC)c(OC)c3)ccc2OC)ccc1N | 32.5% (inactive)
